Compounds without any hit were thinned out: in the full panel of roughly 79,000, 15% have a hit. Values without a mark were called inactive. Activity calls are given as the source filed them. No stated cut-off is given here; in the data, active means growth inhibition above about 70%; inactive means the rest.

Results on 40 compounds are retold here after PubChem BioAssay (NCI).

A short description of this experiment: NCI Yeast Anticancer Drug Screen. Data for the mlh1 rad18 strain (AID 175). As to conditions: S. cerevisiae mlh1 rad18 strain growth inhibition; at 50.0 µM (retest, dose inferred, filed as 5.0); hits give high values. The method in brief: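 Test agents were incubated with a yeast strain of defined genotype (DNA damage repair defect). Inhibition of growth was derived by comparison with vehicle-exposed cultures.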
In the case of `CCC(c1ccc(OC)cc1)C(O)(CC)c1ccc(OC)cc1` (stereo not given), the growth inhibition is 98% (active).

`Cc1c(Cl)c(S(N)(=O)=O)cc2c1NC=NS2(=O)=O`: the growth inhibition was 10%.

Consider `CCCCCCCCNc1ncnc2c1cnn2C`, for which the growth inhibition was 86% (active).

Regarding `Cc1cc(N)c(C)c2c1[nH]c1ccc(Br)cc12`, the growth inhibition was 98% (active).

As to `C(=C\c1cnnc2ccccc12)/c1ccco1`, the growth inhibition was 40%.

With `Cc1cc(N(CCCCl)CCCCl)ccc1C=Nc1cccc(Cl)c1`, the growth inhibition is 23%.

With `CCC[CH2][Sn]([CH2]CCC)([O]C(=O)c1cc(F)ccc1F)[O]C(=O)c1cc(F)ccc1F`, the growth inhibition is 20%.

`O=[N+]([O-])c1ccc(N2N=NC(CN3CCOCC3)C2N2CCOCC2)cc1` (stereo not given): the growth inhibition is 47%.

As for `O=CC(I)=C(c1ccccc1)c1ccccc1`, the growth inhibition is 21%.

With `CCC/C(=N\O)S(=O)(=O)c1ccc(NN=O)nc1`, the growth inhibition was -21%.

Turning to `COc1cc(Cc2n[nH]c(=S)n2-c2ccccc2)c(S(N)(=O)=O)cc1OC`, the growth inhibition is -62%.

As for `CC(=O)Nc1ccc(C(C)(C)c2ccc(C)cc2)cc1`, the growth inhibition is 96% (active).

In the case of `CC(C)=NOc1ccc([N+](=O)[O-])cc1[N+](=O)[O-]`, the growth inhibition is 93% (active).

`CC(=O)Nc1ccc2c(c1)C(S)c1ccccc1-2` (stereo not given): the growth inhibition is 71% (active).

As for `CCN1CC(=O)N(C)C1=S`, the growth inhibition was -41%.

For the compound `[O-][n+]1c(-c2ccccc2)c(Cl)c(-c2ccccc2)n1O`, the growth inhibition was 95% (active).

Regarding `CCCCCCCCCCCCCCCCN(C)c1ccc(S(=O)(=O)O)cc1[N+](=O)[O-]`, the growth inhibition was 73% (active).

In the case of `Cc1ccc2c(c1)-c1c(c3c(c4c1-c1cc(C)ccc1CC4)C(=O)OC3=O)CC2`, the growth inhibition is 56%.

Turning to `C[N+](C)(CCO)Cc1ccccc1`, the growth inhibition was 6%.

Turning to `CCOC(=O)C(C)(C)Oc1ccc2c(=O)cc(-c3ccccc3)oc2c1`, the growth inhibition was 94% (active).

As to `CS(=O)c1cc(=O)c2ccccc2s1` (stereo not given), the growth inhibition is 88% (active).

On to `COC(=O)c1c[nH]c2ccc(Br)cc12`, for which the growth inhibition is 40%.

As for `CCCCN1C(=O)C(=O)N(c2ccccc2)C1=O`, the growth inhibition is 15%.

`Cc1cc(N)c2cc(OCCOc3ccc4nc(C)cc(N)c4c3)ccc2n1`: the growth inhibition is 94% (active).

Turning to `Cc1c2c(c(C)c3c4c(oc13)CCCC4)C=NCC2`, the growth inhibition is 45%.

As to `CCCC(c1ccc(O)cc1)c1ccc(O)cc1`, the growth inhibition is 96% (active).

On to `CC(C)=NNc1ncnc2nc[nH]c12`, for which the growth inhibition was 3%.

`Clc1ccc(C2=Nc3ccccc3SC(c3ccc(Cl)c(Cl)c3)C2)c(Cl)c1` (stereo not given): the growth inhibition is 13%.

Turning to `N#Cc1c(Cl)nsc1-c1ccc([N+](=O)[O-])cc1`, the growth inhibition was 87% (active).

As to `C=CCSc1nc2ccccc2c(=O)n1Cc1ccco1`, the growth inhibition was 64%.

On to `COC(=O)CSc1nc2[nH]c(SC)c(C(N)=O)c2c(=O)n1-c1ccccc1`, for which the growth inhibition is -19%.

Take `Cc1cc2oc3c(ccc(=O)n3C)c(=O)c2c(C)c1Cl`: the growth inhibition is 48%.

`CC(=O)SC1C(=O)N(C)C(SC(C)=O)C(=O)N1C` (stereo not given): the growth inhibition is 70% (active).

Take `CCCCCCCCCCCCCCCCOCC(Cl)COP(=O)(O)OP(=O)(O)OCC1OC(n2cc(C)c(=O)[nH]c2=O)CC1O` (stereo not given): the growth inhibition was 97% (active).

For `CCCCCCCCCCNC(=O)CBr`, the growth inhibition is 99% (active).

For the compound `O=Cc1c(Cn2ccnc2)c2cc([N+](=O)[O-])ccc2n1Cc1ccccc1`, the growth inhibition is 64%.

Regarding `C=C(C)C1CC2=C(O1)C(=O)c1ccccc1C2=O` (stereo not given), the growth inhibition was 98% (active).

As for `CC(C)C1=CC2=CCC3C(C)(C(=O)O)CCCC3(C)C2CC1` (stereo not given) (tested in a mixture with another compound), the growth inhibition was 92% (active).

Take `ClCC1CSC2(CCCCC2)O1` (stereo not given): the growth inhibition is -23%.

With `Oc1cccc2ccc(SSc3ccc4cccc(O)c4n3)nc12`, the growth inhibition was 93% (active).
